# Screens as filed in PubChem BioAssay.
# Shown are actives, neighbours in structure and some others; about 11% of the full set was active somewhere.
# Pf growth 96h – Primary qHTS for delayed death inhibitors of the malarial parasite plastid, 96 hour incubation; P. falciparum luciferase reporter growth, 96 h; Potency, µM (series often up to 28.7 µM), for the others: top-dose activity change, negative = inhibition, most hits filed as inhibitors; 6.9% of 320,000 active; AID 504834, 2011
#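 Erythrocytes infected with luciferase-expressing P. falciparum were dispensed at 2% hematocrit and 0.05% parasitemia (final), then incubated with compounds 96 hours at 37 C in 5% CO2. Luminescence after detection reagent addition reported growth.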
# AmpC detergent – qHTS Inhibitors of AmpC Beta-Lactamase (assay with detergent); P00811; AmpC hydrolysis of nitrocefin, absorbance 480 nm, 0.01% Triton; Potency, µM (top dose mostly 114 µM), inactives show at the top dose activity change, negative = inhibition, most hits filed as inhibitors; 0.041% of 370,000 active; AID 485294, 2010;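 also: 0% = no-compound wells and -100% = no-enzyme wells; nearly all actives have a fitted effect of over 25% in size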
# Target sequence (P00811 whole entry, looked up): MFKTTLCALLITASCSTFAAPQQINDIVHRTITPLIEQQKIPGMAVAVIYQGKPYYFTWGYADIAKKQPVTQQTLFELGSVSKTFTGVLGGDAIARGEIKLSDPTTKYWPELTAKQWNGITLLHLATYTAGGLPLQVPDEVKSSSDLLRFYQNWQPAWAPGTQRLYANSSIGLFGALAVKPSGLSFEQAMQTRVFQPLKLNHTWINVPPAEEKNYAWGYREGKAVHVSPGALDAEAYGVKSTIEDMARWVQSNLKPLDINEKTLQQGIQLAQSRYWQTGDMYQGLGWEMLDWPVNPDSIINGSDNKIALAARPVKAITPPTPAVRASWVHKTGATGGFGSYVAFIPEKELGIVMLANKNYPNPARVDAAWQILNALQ
#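 AmpC (5.3 nM in the dispensed reagent) in 20 mM phosphate pH 7.0 with 0.01% (detergent screen) or 0.0001% Triton X-100 was preincubated with compounds for 15 min at room temperature. Nitrocefin was then added from an 800 uM solution, and hydrolysis was followed at 480 nm.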
# AMA1 RON2 block – qHTS for Inhibitors of AMA1-RON; Towards Development of Antimalarial Drug Lead: Primary Screen. Plasmodium falciparum AMA1 (3D7) - RON2 peptide interaction. AlphaScreen AMA1-biotinylated RON2 peptide binding. Potency, µM (top dose mostly 58.2 µM), for inactives: at the highest dose activity change, negative = inhibition, most hits filed as inhibitors. 0.2% of 360,000 active;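 also: 0% = vehicle wells and -100% = peptide control; nearly all actives have a fitted effect of over 45% in size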
#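 AMA1 (3D7) with his tag at 25 nM final met compounds first, then biotinylated RON2 peptide at 25 nM; detection used donor plus acceptor beads, 10 µg/mL apiece, read by AlphaScreen after 30 min at room temperature.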
# HCV inhibitor – qHTS Assay for Inhibitors of Hepatitis C Virus (HCV) | Huh7.5.1 HCVcc-Cre infection, luciferase reporter, 44 h | Potency, µM (titrated, usually from 41.8 µM), for inactives: at the highest dose activity change, negative = inhibition, usual class: inhibitors | 3.4% of 340,000 active | AID 651820, 2012
#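 After 44 h co-culture of compound, cells and HCVcc-Cre (~0.5 moi), substrate is added for 15 min at room temperature and luciferase measured over 15 sec. Cells were seeded at 1,000/well and pre-cultured 4 h.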
# Pf growth 48h – Primary qHTS for delayed death inhibitors of the malarial parasite plastid, 48 hour incubation; P. falciparum luciferase growth in erythrocytes, 48 h; Potency, µM (top dose mostly 28.7 µM), inactives show at the highest dose activity change, negative = inhibition, hits mostly inhibitors; 5.9% of 310,000 active
#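 Luciferase-expressing parasites in RBCs, 2% Hct / 0.1% parasitemia final; RPMI 1640 + 0.5% Albumax; 37 C, 5% CO2, one generation; luminescence read-out, lower signal = inhibition.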
# AmpC inh no detg – qHTS Inhibitors of AmpC Beta-Lactamase (assay without detergent). P00811. Potency, µM (highest dose often 57.1 µM), inactives show at the top dose activity change, negative = inhibition, hits mostly inhibitors. AmpC nitrocefin hydrolysis, absorbance 480 nm, 0.0001% Triton. AID 485341, 2010. 0.52% of 330,000 active;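 also: plate controls were no compound for no effect and no enzyme for full effect; nearly all actives have a fitted effect of over 20% in size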
#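 20 mM phosphate pH 7.0 + 0.01% (detergent screen) or 0.0001% Triton X-100; 5.3 nM AmpC reagent; cpd preinc 15 min RT; nitrocefin (800 uM stock) to start; A480 q20 s × 4 min; Activity was normalised to no-enzyme and no-compound control wells.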
# * marks the source's active call; other numbers are inactive results; i = inactive; ? = inconclusive; . = no result shown; ! = a repeat was not active; [ ] = remark or other dose. Calls follow the shape of the dose curve; as a rule, active = well fitted curve in the direction sought with a large enough effect; inconclusive = small, poorly fitted or top-dose-only effect, or another doubt; inactive = no such curve, though single readings can be large; an effect the other way counts as inactive or inconclusive. Unless noted, % is scaled to controls: 0 for no effect and ±100 for the full control effect; potency is read from the fitted curve at half-maximal effect.
SMILES,Pf growth 96h,AmpC detergent,AMA1 RON2 block,HCV inhibitor,Pf growth 48h,AmpC inh no detg
COc1ccc(S(=O)(=O)N2CCOCC2)cc1NC(=O)CN1CCC(Cc2ccccc2)CC1,4.7µM*,?,-3%,10µM*,12µM*,14%
O=c1c(-c2cc(-c3ccc(F)cc3)nc3c2COc2ccc(Cl)cc2-3)coc2ccc(F)cc12,.,-2%,.,.,.,.
CN1CCc2nc(SCC(=O)Nc3ccc(Cl)cc3)c(C#N)cc2C1,.,.,2%,?,.,.
O=C(c1nc(-c2ccc(Cl)cc2)n2c1CCCCC2)N1CCN(c2ccc(F)cc2)CC1,.,14%,.,.,.,.
COC(=O)C1=C(N)Oc2cc(C)n(CCCn3ccnc3)c(=O)c2C1c1ccc(Cl)cc1 (configuration not stated),4.7µM*,?,-11%,-11%,3.3µM*,109%
CN(Cc1nc2ccccc2n1C)S(C)(=O)=O,i,1%,4%,1%,38%,0%
O=C(Nc1ccc2oc(-c3cccnc3)nc2c1)c1ccccc1F,.,0%,.,.,.,.
COC(=O)CSc1nnc2c3c4c(sc3nc(-n3nc(C)cc3C)n12)COC(C)(C)C4,?,-5%,6%,-4%,?,68%
CCOC(=O)N1CCN(C(=O)CCc2ccccc2)CC1,-13%,-12%,7%,11%,-4%,2%
Cc1ccc(S(=O)(=O)N2CCC(C(=O)NC3CCCCC3C)CC2)cc1 (configuration not stated),34%,-5%,7%,-10%,6%,-3%
Cc1cc(C)n(-c2nc(SCC(=O)NCC3CCCO3)c3c4c(sc3n2)CCCC4)n1 (configuration not stated),4.1µM*,-12%,.,.,12µM*,-4%
CC(=O)Nc1ccc2nc3c(=O)[nH]c(=O)[nH]c3nc2c1,.,4%,.,.,.,.
CC(=O)c1cccc(NC(=O)C2CCCN2S(=O)(=O)c2ccccc2C(F)(F)F)c1 (configuration not stated),.,.,23%,.,.,.
CCCCN1Cc2cc(C(=O)c3cc(OC)ccc3O)cnc2NC1=O,9.3µM*,?,-20%,0%,?,-13%
O=C1C2C3C=CC(C4CC34)C2C(=O)N1/N=C/c1ccc(-c2ccc(F)cc2[N+](=O)[O-])o1 (configuration not stated),4.7µM*,-1%,?,?,.,-11%
CCn1cc(Cl)c(C(=O)Nc2ccccc2C(N)=O)n1,13µM*,-3%,15%,-2%,83%,43%
CN(C)CCNC(=O)/C(=C/c1ccc(-c2cccc(Cl)c2)o1)NC(=O)c1ccccc1,13%,2%,-5%,11µM*,13µM*,45%
COc1ccc(/C=N/OCC(=O)NC(c2ccccc2)c2ccccc2)cc1OC,8.3µM*,?,-5%,4µM*,9.3µM*,3%
O=C(N/N=C/C(Cl)=C\c1ccccc1)c1cccs1,3.7µM*,0%,15%,-14%,?,-41%
Cc1ccc(NC(=O)c2c(C)nn(-c3ccccc3)c2-n2cccc2)c(Cl)c1,.,-1%,.,.,.,.
COc1cc(C2/C(=C(/O)c3ccc(OCC(C)C)cc3)C(=O)C(=O)N2CCN(C)C)ccc1O (configuration not stated),12µM*,?,1%,5%,9%,8%
CC(C)(C)N=Cc1cc(-c2ccccc2)sc1O,?,-2%,-2%,10µM*,.,-7%
CC(C)NC(=O)C1CCC(Cn2c(=O)c3sccc3n(CC(=O)Nc3ccccc3)c2=O)CC1 (configuration not stated),.,10%,.,.,.,.
CCC(=O)Nc1nnc(SCC(=O)NCC2CCCO2)s1 (configuration not stated),.,.,5%,3.5µM*,.,.
CCCn1c(=N)n(CC(=O)c2ccc([N+](=O)[O-])cc2)c2ccccc21,6%,-13%,-5%,13µM*,?,-32%
SMILES,Pf growth 96h,AmpC detergent,AMA1 RON2 block,HCV inhibitor,Pf growth 48h,AmpC inh no detg
CC(=O)c1c(C)[nH]c(C(=O)OCc2cccc(Cl)c2)c1C,21%,7%,?,11µM*,-6%,-20%
CCOC(=O)c1c(-c2ccccc2)c2cc(OC)ccc2n1CCCN(C)C,65%,?,-14%,14µM*,9.3µM*,175%
Cc1ccc(-c2onc(C)c2C)cc1S(=O)(=O)N1CC(C)Oc2ccccc21 (configuration not stated),-29%,1%,-7%,13µM*,15µM*,-7%
Cc1ccc(OCc2nc3ccccc3n2CCOc2ccc(Cl)cc2)cc1,.,-3%,.,.,.,.
O=C(NCCc1csc(-c2cccnc2)n1)c1cccc2ccccc12,?,?,-2%,?,?,-15%
Cc1ccc(NC(=O)c2ccc3c(c2)CCN3S(C)(=O)=O)cc1,.,.,-3%,.,.,.
CCOc1ccc(CCNC(=O)C2CCN(c3nn4c(=O)cc(C)nc4s3)CC2)cc1,59%,-4%,2%,15%,10µM*,54%
COC(=O)c1sc2cc(C(F)(F)F)cnc2c1-c1cccnc1,25%,2%,19%,0.56µM*,-12%,?
COc1cccc(OC)c1C(=O)NC(=S)Nc1ccc2c(c1)Cc1ccccc1-2,-15%,7%,5%,0%,.,-22%
CCN(CC)S(=O)(=O)c1ccc2c(c1)nc(CN(C)C(=O)Nc1cccc(Cl)c1)n2C,.,-1%,.,.,.,.
CC(C)C[C@@H]1NC(=O)[C@H](Cc2ccccc2)N(C)C(=O)[C@H](C)NC(=O)c2ccccc2NC(=O)[C@H](Cc2ccc(O)cc2)N(C)C1=O,?,6%,-26%,8.9µM*,3.7µM*,0%
